The record followed here is PubChem BioAssay AID463173 (ICCB-Longwood Screening Facility, Harvard Medical School, 2010).

Structures are written as SMILES. Out of some 52,000 compounds screened, about 1,700 (3.3%) were called active. The full list was thinned out, with actives kept by preference. A number with no mark means an inactive call. Rule as the data show it: active = survival mostly below about 52% (no sharp cut-off); inactive = mostly above about 56%.

This experiment relates to Wild type. As to the kind of experiment: growth inhibition of S. aureus wild type versus tarO mutant, primary screen, teichoic acid synthesis inhibitors, RN4220, OD600 (AID 463173). Particulars: S. aureus RN4220 wild type/DeltatarO growth, OD600, 18 h, stronger effect = lower value, screened at 18.75 µg/mL (by protocol).
On to `CCOC(=O)c1c(C)[nH]c(CCC(=O)Nc2ccc(C)c(F)c2)c1C`, for which the survival is 70%.
Turning to `CC1CCCN(c2c(S(=O)(=O)c3ccccc3)cnc3ccc(Cl)cc23)C1` (configuration not stated), the survival is 121%.
`Cc1ccc(-c2nc(CCNC(=O)C(=O)Nc3ccc(F)cc3F)cs2)cc1`: the survival was 63%.
Then `COc1ccccc1NC(=O)c1cn(-c2ccccc2)nc1-c1ccccc1`, with 81%; and `CC(C)Oc1ccc(CNC(=O)c2ccc3c(c2)N(C)C(=O)C2CCCCN32)cc1` (configuration not stated), with 10% (active).
Turning to `Cc1ccccc1OCCn1cc(C(=O)C2CCCCC2)c2ccccc21`, the survival is 124%.
`Cc1ccc(C)c(C(=O)COC(=O)CCCC(=O)Nc2cc(C(F)(F)F)ccc2Cl)c1`: the survival is 45%.
Regarding `Cc1ccc(NC(=O)N(Cc2c[nH]c3ccccc23)C2CCCCCC2)cc1C`, the survival is 54%.
Under `CCOc1ccc(N2CC(NC(=O)CCc3ccccc3)CC2=O)cc1` (configuration not stated) stands 78%; under `COc1ccc(-c2nc3ccccc3n2Cc2ccccc2)cc1`, 0% (active); under `O=C(Nc1sc2c(c1C(=O)N1CCCCC1)CCCC2)c1ccccc1Cl`, 75%.
On to `COc1ccc(CNC(=O)c2cc3sccc3n2CC(=O)c2ccccc2)cc1`, for which the survival was 110%.
For the compound `CSc1ccc(CNC(=O)c2ccc3c(c2)N(C)C(=O)C2CCCCN32)cc1` (configuration not stated), the survival was 83%.
`CCOC(=O)CNC(=O)CC(c1cc(OC)c(OC)c(OC)c1)N1Cc2ccccc2C1=O` (configuration not stated): the survival was 60%.
Under `CCN(C(=O)c1cc2c(s1)-c1c(C)cccc1OC2)c1cc(C)ccc1C` stands 11% (active).
On to `Cc1ccc(S(=O)(=O)NCC(c2ccc(N(C)C)cc2)N2CCc3ccccc32)cc1` (configuration not stated), for which the survival was -2% (active).
Consider `O=C(O)c1ccc(NCc2nc3ccccc3n2CCOc2ccccc2Cl)cc1`, for which the survival is 88%.
For `COC(=O)c1sccc1S(=O)(=O)N(CC(=O)Nc1c(C)cccc1C)c1ccc(C)c(C)c1`, the survival was 78%.
`CNC(=O)c1c(NC(=O)c2ccc(S(=O)(=O)N3CCCC(C)C3)cc2)sc2c1CCC2` (configuration not stated): the survival was 101%.
Turning to `CN(Cc1ccccc1)C(=O)CSc1c2c(nc3ccc(Cl)cc13)CCCC2`, the survival is 0% (active).
With `CN(Cc1ccccc1)C(=O)COc1ccc(S(=O)(=O)N2CCCC2)cc1`, the survival was 121%.
Consider `Cn1cc(S(=O)(=O)c2cccc(Cl)c2)c(=O)c2cc(F)c(N3CCN(c4ccccc4)CC3)cc21`, for which the survival was 1% (active).
Under `COc1ccccc1-c1c(C)nn2c(N3CCN(c4ccccc4)CC3)cc(C)nc12` stands 70%; under `CCC(=O)N1CCc2cc(Br)cc(S(=O)(=O)N3CCC(C(=O)Nc4ccccc4F)CC3)c21`, 80%; under `CCN(C(=O)CCc1nc(-c2ccc(C)cc2)no1)c1cccc(C(F)(F)F)c1`, 0% (active).
Turning to `CCN(CC)C(=O)c1sc2c(c1C)c(=O)n(Cc1ccccc1)c(=O)n2Cc1ccc(Cl)cc1`, the survival was 73%.
`Cc1ccc(C)c(N2CCN(S(=O)(=O)c3ccc4[nH]c5c(c4c3)CCCC5)CC2)c1`: the survival was -4% (active).
Take `CCc1ccc(OC(C)C(=O)N2CCC(c3nc4ccccc4o3)CC2)cc1` (configuration not stated): the survival is 92%.
Then `Cc1ccc(S(=O)(=O)NCC(c2ccc(N(C)C)cc2)N2CCc3ccccc32)cc1C` (configuration not stated), with 129%.
Regarding `Cc1ccccc1NC(=O)c1ccc(F)c(S(=O)(=O)N(C)Cc2ccccc2)c1`, the survival is 66%.
For the compound `Cc1ccc2c(c1)N(C(=O)N1CCC(C(=O)Nc3cccc(F)c3)CC1)CCO2`, the survival is 70%.
`COc1ccc(Br)cc1[C@@H]1Nc2ccc(C(=O)O)cc2[C@@H]2C=CC[C@@H]21`: the survival is 65%.
